Shown are actives, neighbours in structure and some others; about 19% of the full set was active somewhere.
DT40 TDP1 no CPT: qHTS for Inhibitors of human tyrosyl-DNA phosphodiesterase 1 (TDP1): qHTS in cells in absence of CPT; Potency, µM (top dose mostly 46.2 µM), without a hit: at the highest dose activity change, negative = growth inhibition, usual class: inhibitors; AID 686978, 2013; 420,000 compounds, 15% hits; DT40 Tdp1-/- hTDP1 cells, no CPT, ATP luminescence, 48 h; also: potency is read from the fitted curve at half-maximal effect; nearly all actives have a fitted effect of over 55% in size
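Cells were dispensed at 400 per well, compounds added by pin tool, plates incubated ≥48 hr at 37 °C, then CellTiter-Glo added for 30 min at room temperature before luminescence reading. Line: DT40 Tdp1-/- complemented with hTDP1; camptothecin omitted.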
HT1080-NT tox: kills 2HG-producing HT-1080-NT fibrosarcoma cells; 360,000 compounds, 1.6% hits; Potency, µM (doses to about 46.1 µM), for inactives: top-dose activity, negative = less viability, usual class: cytotoxic; HT-1080-NT fibrosarcoma viability, CellTiter-Glo ATP luminescence, 48 h;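 also: NT is the 2HG producing partner of a matched IDH1 knockdown line; potency is read from the fitted curve at half-maximal effect; 0% = DMSO-treated cells and -100% = media-only wells without cells; nearly all actives have a fitted effect of over 55% in size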
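Compounds were tested in concentration-response format on HT-1080-NT cells for 48 hours at 37 degrees C. Cell viability came from CellTiter-Glo luminescence; curves were classified by r2, response magnitude and activity.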
IL-1B inflam inh: inhibitors of inflammasome signaling (IL-1 beta secretion); THP-1 LPS/ATP IL-1B secretion, AlphaLISA, 16 h; hits give low values; activity change, % at 57.5 µM; 360,000 compounds, 4.7% hits; in the data active = activity change below about -50%; inconclusive = mostly about -30% to -49%
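THP-1 cells pretreated 1 hr with compounds (up to 57.5 uM final), then stimulated with LPS (250 ng/mL final) plus ATP (1.25 mM final); secreted IL-1B measured by AlphaLISA after 16 hr, decreased signal indicating inhibition.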
HT1080 IDH1KD tx: toxicity to HT-1080 IDH1 knockdown cells (counter line); Potency, µM (series often up to 46.1 µM), without a hit: top-dose activity, negative = toxicity, hits mostly cytotoxic; 360,000 compounds, 2% hits; HT-1080 IDH1 knockdown viability, ATP luminescence, 48 h;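 also: potency is read from the fitted curve at half-maximal effect; 0% = DMSO wells and -100% = cell-free medium wells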
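CellTiter-Glo luminescence after 48 h compound exposure at 37 degrees C of IDH1-knockdown HT-1080 cells in 5% FBS RPMI. %Activity scaled between DMSO wells and cell-free media wells, with curves fitted and assigned curve classes.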
TDP1 cell CPT: DT40-hTDP1 cell growth loss with CPT | chicken DT40 Tdp1-/-;hTDP1 cells + 20 nM CPT, ATP luminescence, 48 h | Potency, µM (top dose mostly 46.2 µM), inactives show top-dose activity change, negative = growth inhibition, most hits filed as inhibitors | 420,000 compounds, 12% hits | AID 686979; also: potency is read from the fitted curve at half-maximal effect; nearly all actives have a fitted effect of over 55% in size
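Cell growth measured by CellTiter-Glo luminescence after a minimum 48 h, 37 C compound exposure with 20 nM CPT in Tdp1-knockout DT40 cells stably expressing hTDP1, seeded 400/well; qHTS titration format.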
Numbers without * were called inactive; ? = inconclusive; / = no result shown; [ ] = dose if it differs, or a comment. Unless noted, calls follow the shape of the dose curve; as a rule, active = well fitted curve in the direction sought with a large enough effect; inconclusive = small, poorly fitted or top-dose-only effect, or another doubt; inactive = no such curve, though single readings can be large; an effect the other way counts as inactive or inconclusive. Unless noted, % is scaled to controls: 0 for no effect and ±100 for the full control effect.

SMILES	DT40 TDP1 no CPT	HT1080-NT tox	IL-1B inflam inh	HT1080 IDH1KD tx	TDP1 cell CPT
COc1ccc(-c2cn3nc(N4CCCC(C(=O)Nc5ccc(C)c(C)c5)C4)sc3n2)cc1 (stereo unspecified)	12µM*	/	/	/	?
Cc1nn(Cc2ccccc2Cl)c(C)c1C(=O)N(C)CC(=O)Nc1cccc(F)c1	16µM*	-1%	-5	-7%	?
COc1ccc(CN2CCCC(n3cc(C(=O)NC4CCCC4)nn3)C2)c2ccccc12 (stereo unspecified)	-11%	/	/	/	2%
CCc1ccc(N2CC(C(=O)Nc3cc(C)on3)CC2=O)cc1 (stereo unspecified)	-22%	-5%	14	-2%	-6%
O=C(c1ccco1)N1CCN(c2ncnc3c(-c4ccccc4)nsc23)CC1	21µM*	2%	-7	2%	18µM*
O=C(COc1ccccc1C(=O)NCc1ccncc1)Nc1ccc(Br)cc1	-27%	-29%	-24	-18%	-17%
CCOC(=O)c1ccc(NC(=O)C(CC)Sc2nc3ncccc3o2)cc1 (stereo unspecified)	?	/	/	/	-26%
Cn1ccnc1C1CCCCN1C(=O)CN1Cc2ccccc2OC(c2ccccc2F)C1 (stereo unspecified)	?	/	/	/	-11%[9.04 µM]
OC(CNC1CCCC1)COCCOc1ccc(Br)cc1 (stereo unspecified)	?	-16%	-66*	-19%	?
CCOC(=O)/C(C#N)=C/c1ccc(-c2ccsc2C(=O)OC)o1	-12%	5%	-17	13%	-24%
CCc1c(C)sc2nc3c(C(=O)N4CCOCC4)cc(C(=O)c4ccccc4O)cn3c(=O)c12	15µM*	-21%	-64*	-9%	23µM*
O=C(/C=C/c1ccccn1)c1cc(Cl)cc(Cl)c1O	?	16µM*	-80*	?	?
CC(=O)C[C@@H](O)CC(=O)[C@@H]1OC(=O)CCCCCCCCc2ccccc21	?	0%	-3	0%	?
COc1cc(NC(=O)C2CCCN2C(=O)C2CCC(C)CC2)cc(OC)c1OC (stereo unspecified)	?	13%	33	12%	?
CCOC(=O)N1CCc2c(sc(NC(C)=O)c2C(N)=O)C1	-7%	3%	-11	-1%	-17%
OCCC1CN(Cc2cccn2-c2nccs2)CCN1Cc1ccccc1 (stereo unspecified)	-6%	3%	-2	10%	-26%
COc1ccc(OC)c(C(C(=O)NCc2ccco2)N(C(=O)Cn2nnc3ccccc32)C(C)C)c1 (stereo unspecified)	-29%	-2%	-12	-7%[9.24 µM]	-23%
O=C1CC(c2ccc3c(c2)OCCO3)Oc2ccc([N+](=O)[O-])cc21 (stereo unspecified)	16µM*	?	-69*	0%	?
CCOc1ccc2nc(N/C(N)=N/S(C)(=O)=O)nc(C)c2c1	-27%	6%	?	1%	-1%
Cc1cc(C(=O)COc2ccc(C#N)cc2)c(C)n1CC1CCCO1 (stereo unspecified)	13µM*	-12%	-6	-2%	29µM*
COc1ccc(CCNC2=CC(=O)CCC2)cc1OC	-13%	24%	99	10%	-19%
CCCCCCCCN1C(=O)[C@H](CC(=O)N2CCCC2)C[C@@]2(C(=O)OC)CC(C)(C)CC=C12	?	?	-5	?	9.2µM*
CN(C)c1ccc(Nc2nc(N)c([N+](=O)[O-])c(N3CCOCC3)n2)cc1	26µM*	-11%	-87*	-18%	?
COc1ccc(OC)c(S(=O)(=O)NCCc2csc3nc(-c4ccccc4)nn23)c1	?	/	/	/	-27%
C=C1CCN([C@H](C(=O)OCc2cccc(C)c2)C(C)C)S(=O)(=O)c2ccccc21	15µM*	0%	15	0%	?
SMILES	DT40 TDP1 no CPT	HT1080-NT tox	IL-1B inflam inh	HT1080 IDH1KD tx	TDP1 cell CPT
CCCCOc1ccc(S(=O)(=O)n2nc(C)c(S(=O)(=O)N3CCC(C)CC3)c2C)cc1	-12%	/	/	/	-19%
Cc1ccc(C2(C)NC(=O)N(CC(=O)N3CCN(S(=O)(=O)c4ccc(Cl)s4)CC3)C2=O)cc1 (stereo unspecified)	?	-4%	-6	-9%	21µM*
Cc1ccc(NC(=O)c2sc3ncn(CC(=O)N4CCN(c5ccccn5)CC4)c(=O)c3c2C)cc1F	-17%	-15%	34	0%	?
Cc1noc(C)c1-c1cncnc1Nc1ccccc1	13%	/	/	/	18%
CCOC(=O)c1cc(C)n(CC2CCC(C(=O)Nc3cccc(C)c3)CC2)c1C (stereo unspecified)	?	/	/	/	18µM*
O=C(c1cccn2c(=O)c3ccccc3nc12)N1CCN(Cc2ccc3c(c2)OCO3)CC1	?	13%	-11	-4%	-24%
CC1=C(C(=O)N2CCCCCC2)CC(CC(=O)NC2CCCCC2)C(=O)N1CCC1=CCCCC1 (stereo unspecified)	?	-30%	-27	-15%	13µM*
Cc1ccc(-n2nnnc2SCC(=O)c2cc(C)n(-c3cc(C)on3)c2C)cc1	15µM*	-18%	12	-16%[9.24 µM]	12µM*
COc1ccc(NS(=O)(=O)c2ccc3oc(Nc4ccc5c(c4)OCCO5)nc3c2)cc1	15µM*	?	-10	-8%[9.24 µM]	?
CC(C)COc1ccc(C(=O)NCC2(N3CCN(C)CC3)CCCCC2)cc1	18µM*	/	/	/	?
Cc1cccc(NC(=O)C2CCCN(S(=O)(=O)c3c(C)nn(C)c3C)C2)c1 (stereo unspecified)	?	0%	22	1%	?
O=C(CCSCCC(=O)NN=Cc1ccccc1O)NN=Cc1ccccc1O	-24%	4%	29	-25%	-24%
Cc1ccccc1-c1noc(CCC(=O)NCc2ccco2)n1	3%	-1%	12	3%	2%
CCOc1ccc(N(CC(=O)Nc2ccc(C)c(C)c2)S(=O)(=O)c2c(C)noc2C)cc1	10µM*	/	-24	/	9.2µM*
N#C/C(=C\c1ccc(N2CCOCC2)o1)c1ccccc1	?	?	-84*	4.5µM*	10µM*
CCC(C)c1c(O)nc(SCC(=O)N2CCCCCC2)[nH]c1=O (stereo unspecified)	-14%	6%	-51*	8%	8%
Nc1nc(N)c2ncc(C(=O)CCc3ccccc3)nc2n1	?	-1%	19	-10%	13µM*
COc1cc(SC)ccc1C(=O)N1CCN(c2ccccc2OC)CC1	4.6µM*	9.2µM*	30	8.2µM*	21µM*
CN(C)c1ncc2nc(-c3ccc(F)cc3)c(=O)n(CCc3ccccc3)c2n1	22%	/	/	/	14%
CN1CC(=O)N(CC(=O)Nc2ccc(N3CCOCC3)cc2)C1=O	-21%	-1%	27	-11%	4%
COc1ccc(OCC(=O)NCC(c2ccc(Cl)cc2)N2CCCCC2)cc1 (stereo unspecified)	?	/	/	/	21µM*

Source: PubChem
